# Several values for one entry are separate records, joined by “and”; a condition that tells them apart may be missing. Identical values can stand only once. Records with an inconclusive call do not appear. Where a structure was tested more than once in an assay, its records may differ in their call. Activity calls are given as the source filed them. The calls were made as follows: active = hit-call score of the fitted dose curve at least 0.9, where 1 is the maximum; inconclusive = response in the unintended direction; inactive = score below 0.9.
# Target: human Retinoid X Receptor beta (RXRb), RXRB (gene 6257) (UniProt P28702)
# Sequence (P28702 whole entry, looked up): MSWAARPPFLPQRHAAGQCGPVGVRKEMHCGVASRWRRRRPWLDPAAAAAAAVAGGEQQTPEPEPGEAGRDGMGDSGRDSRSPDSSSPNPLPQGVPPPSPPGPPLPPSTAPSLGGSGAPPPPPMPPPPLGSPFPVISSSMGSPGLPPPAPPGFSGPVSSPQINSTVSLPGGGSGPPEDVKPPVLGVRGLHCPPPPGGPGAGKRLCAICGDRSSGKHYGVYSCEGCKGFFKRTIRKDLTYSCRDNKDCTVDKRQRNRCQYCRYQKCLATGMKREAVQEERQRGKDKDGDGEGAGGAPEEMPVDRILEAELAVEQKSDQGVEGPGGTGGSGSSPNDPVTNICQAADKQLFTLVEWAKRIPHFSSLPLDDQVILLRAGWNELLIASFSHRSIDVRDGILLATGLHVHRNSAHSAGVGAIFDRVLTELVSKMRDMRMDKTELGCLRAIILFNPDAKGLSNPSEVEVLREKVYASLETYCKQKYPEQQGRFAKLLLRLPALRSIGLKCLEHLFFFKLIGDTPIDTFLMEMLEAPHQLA
# Assay: ATG_RXRb_TRANS: Attagene TRANS-FACTORIAL HepG2 Assay for human Retinoid X Receptor beta (RXRb) (AID 2283013)
# Procedure: ATG_TRANS is a cell-based, multiplexed-readout assay that uses HepG2, a human liver cell line, with measurements taken at 24 hours after chemical dosing in a 24-well plate.ATG_RXRb_TRANS is one of 30 assay component(s) measured or calculated from the ATG_TRANS assay. It is designed to make measurements of mRNA induction, a form of inducible reporter, as detected with fluorescence intensity signals by Reverse transcription polymerase chain reaction (RT-PCR) and Capillary electrophoresis technology.Data from the assay component ATG_RXRb_TRANS was analyzed into 1 assay endpoint. This assay endpoint, ATG_RXRb_TRANS, was analyzed in the positive analysis fitting direction relative to DMSO as the negative control and baseline of activity. Using a type of inducible reporter, measures of mRNA for gain-of-signal activity can be used to understand the reporter gene at the transcription factor-level as they relate to the gene RXRB. Furthermore, this assay endpoint can be referred to as a primary readout, because this assay has produced multiple assay endpoints where this one serves a reporter gene function. To generalize the intended target to other relatable targets, this assay endpoint is annotated to the nuclear receptor intended target family, where the subfamily is non-steroidal.
# Human liver HepG2 cells are transiently transfected with multiple reporter transcription units (MRTUs) in 6-well plates using FuGene 6 reagent (Roche; 3 ml FuGene/1 mg DNA). The MRTU constructs are regulated by a cis-regulating element (promoter). […] A major difference between the CIS and TRANS system is that in CIS activities of endogenous TFs are measured, whereas the TRANS assay evaluates changes in activities of exogenous, chimeric NR-Gal4 proteins. […] At the end of 24 hour incubation, total RNA was isolated using TriZol reagent (Invitrogen). The isolated RNA is then reverse-transcribed using oligo(dT) primer and Mo-MLV reverse transcriptase (Invitrogen) with DNAse I (Ambion) treatment for 30 min. The one-tenth of the produced cDNA was amplified by PCR using Taq DNA polymerase (Invitrogen) and two reporter sequence-specific primers. The PCR products were fluorescently labeled by primer extension with 6-arboxyfluorescein (6-FAM) 5'-labeled reporter sequence-specific primer (2 min at 95 C, 20 s at 68 C and 10 min at 72 C) and these products were digested with 5U of HpaI (New England Biolabs) for 2h at 37 C. The fragments were purified using Qiaquick PCR columns (Qiagen), analyzed on an ABI 3130xL genetic analyzer (Applied Biosystems) with peak positions identified by using a set of X-rhodamine (ROX)-labeled MapMarker1000 molecular weight standards (BioVentures). The raw capillary electrophoresis data was processed using Attagraph software (Attagene).
SMILES,outcome,AC50
CCCCCCCCCCCCCCCCCC[N+](C)(C)Cc1ccccc1,inactive,
O=C(O)C(F)(F)OC(F)(F)C(F)(F)OC(F)(F)C(F)(F)OC(F)(F)C(F)(F)C(F)(F)C(F)(F)F,,13.3 µM (active) and 9.78 µM (active)
CNNCc1ccc(C(=O)NC(C)C)cc1,inactive,
CCCCN(C)C,inactive,
CCOC(C)=O,inactive,26.6 µM (active)
O=C(O)c1cccc(C(=O)O)n1,inactive,
O=C(Nc1ccc(Cl)c(Cl)c1)c1cc(Cl)cc(Cl)c1O,inactive,
NC(=NCCCCCCN=C(N)/N=C(\N)Nc1ccc(Cl)cc1)/N=C(\N)Nc1ccc(Cl)cc1,inactive,
OCCN1CN(CCO)CN(CCO)C1,inactive,
Cc1cc(C(C)(C)C)c(O)c(C(C)(C)C)c1,,918 nM (active) and 88 nM (active)
CCCCCCC(C)(C)C(=O)O,inactive,
C=CC(=O)OCC(CO)(COCC(COC(=O)C=C)(COC(=O)C=C)COC(=O)C=C)COC(=O)C=C,inactive,
O=c1cc(-c2ccccc2)oc2ccc3ccccc3c12,inactive,
OCC(F)(F)C(F)(F)C(F)(F)C(F)(F)C(F)(F)C(F)(F)C(F)(F)C(F)(F)C(F)(F)C(F)(F)C(F)(F)F,inactive,
CCCCc1ccc2ccccc2c1S(=O)(=O)O,,77.1 µM (active)
CCCCCCCCC1CCC(=O)O1 (stereo not given),inactive,
CCCCCCc1ccc(N)cc1,inactive,
C[N+](C)(CCCNS(=O)(=O)CCC(F)(F)C(F)(F)C(F)(F)C(F)(F)C(F)(F)C(F)(F)F)CC(=O)[O-],inactive,
Clc1ccc2c(Cl)ccnc2c1,inactive,

SMILES,outcome,AC50
O=C(O)C(=O)O,inactive,
CN(C)c1ccc(C(=C2C=CC(=[N+](C)C)C=C2)c2ccccc2)cc1,inactive,1.36 µM (active)
COCN(COC)c1nc(N(COC)COC)nc(N(COC)COC)n1,inactive,
CC(C)(c1ccc(Oc2ccc(N)cc2)cc1)c1ccc(Oc2ccc(N)cc2)cc1,inactive,
O=C1NS(=O)(=O)c2ccccc21,inactive,
CCC(C)c1nccnc1OC (stereo not given),inactive,
O=P(O)(O)CCC(F)(F)C(F)(F)C(F)(F)C(F)(F)C(F)(F)C(F)(F)C(F)(F)C(F)(F)F,inactive,
C[C@]12CC[C@@H]3c4ccc(O)cc4CC[C@H]3[C@@H]1C[C@@H](O)[C@@H]2O,inactive,
CC(=O)CC(C)C,inactive,
O=C(O)CCC(F)(F)C(F)(F)C(F)(F)C(F)(F)C(F)(F)F,inactive,
Cc1cccc2c1ccc1ccccc12,,22.6 µM (active)
Oc1cccc2c(O)cccc12,inactive,
c1ccc(CNc2ncnc3c2ncn3C2CCCCO2)cc1 (stereo not given),inactive,
CCN(CCC#N)c1ccccc1,inactive,
Cc1ccccc1C(OCCN(C)C)c1ccccc1 (stereo not given),inactive,
Cc1ccc2ccc3ccc(C)cc3c2c1,,12.9 µM (active)
C=Cc1ccc(O)c(OC)c1,inactive,
CC(C)[C@@H]1CC[C@@H](C)C[C@H]1O,inactive,
Nc1ccc(O)c(C(=O)O)c1,inactive,

# Source: PubChem BioAssay (EPA / NIEHS)
